Screening data from PubChem BioAssay.
The list is not random: actives were taken first. Their share in the collection is about 3.7%.
PI5P4K alpha inh: qHTS for Inhibitors of phosphatidylinositol 5-phosphate 4-kinase (PI5P4K); actives 1.2% (n = 330,000); Phosphatidylinositol 5-phosphate 4-kinase type-2 alpha (Homo sapiens), P48426; max response, %; PI5P4Kalpha enzyme, ADP-Glo luminescence, 60 min; stronger effect = lower value; active = max response of -50% or lower; inconclusive = between -30% and -50%; inactive = -30% or higher; also: value at the top dose of about 77 µM
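Human PI5P4Kalpha with substrate in 0.038 M HEPES pH 7.4, 0.28 mM EGTA, 0.1% CHAPS, 5% DMSO; reaction started with 5 microM ATP (final), 60 min at room temperature. ADP formed read by ADP-Glo luminescence.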
FEN1 inhibitor: qHTS Assay for the Inhibitors of Human Flap endonuclease 1 (FEN1) | P39748 | Recombinant FEN1 flap cleavage, fluorescence, 15 min | Potency, µM (highest dose often 114 µM), most hits filed as inhibitors | actives 0.35% (n = 390,000) | AID 588795, 2011; also: nearly all actives have a fitted effect of over 65% in size
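Steps: FEN1 (10 nM) dispensed; compound added by pin tool; 15 min at room temperature; substrate added to 50 nM final; reads at 0 min and 15 min; data normalized and fitted (four-parameter Hill).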
PLK1 PBD inh: qHTS for Inhibitors of PLK1-PDB (polo-like kinase 1 - polo-box domain): Primary Screen; AID 720504, 2013; Plk1 PBD binding of FITC phosphopeptide, fluorescence polarization; Serine/threonine-protein kinase PLK1 (Homo sapiens), P53350; Potency, µM, actives largely listed as inhibitors; actives 2.8% (n = 360,000); also: series mostly up to about 57 µM; nearly all actives have a fitted effect of over 65% in size
Target sequence (P53350 whole entry, looked up, the tested form may be a part): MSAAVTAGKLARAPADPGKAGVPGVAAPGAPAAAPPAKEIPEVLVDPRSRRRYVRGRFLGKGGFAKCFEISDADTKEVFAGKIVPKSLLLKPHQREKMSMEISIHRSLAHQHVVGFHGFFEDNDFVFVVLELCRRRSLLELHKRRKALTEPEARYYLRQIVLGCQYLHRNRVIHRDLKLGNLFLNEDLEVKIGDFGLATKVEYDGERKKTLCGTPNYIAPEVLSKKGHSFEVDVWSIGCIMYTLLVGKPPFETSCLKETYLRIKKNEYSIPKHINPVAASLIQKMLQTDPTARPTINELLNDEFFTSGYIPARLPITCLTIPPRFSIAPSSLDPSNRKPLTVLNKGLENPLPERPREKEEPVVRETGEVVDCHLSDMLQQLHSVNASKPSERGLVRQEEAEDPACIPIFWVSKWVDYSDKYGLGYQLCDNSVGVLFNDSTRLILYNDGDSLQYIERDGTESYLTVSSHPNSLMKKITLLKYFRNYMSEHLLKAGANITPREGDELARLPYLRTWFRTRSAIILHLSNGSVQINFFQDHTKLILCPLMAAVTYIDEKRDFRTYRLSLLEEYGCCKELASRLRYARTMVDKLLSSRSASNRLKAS
WRN inhibitor: qHTS for Inhibitors of WRN Helicase | Bifunctional 3'-5' exonuclease/ATP-dependent helicase WRN (Homo sapiens), Q14191 | WRN helicase unwinding, fluorescent forked duplex, kinetic | Potency, µM (series often up to 114 µM), most hits filed as inhibitors | actives 0.46% (n = 360,000); also: nearly all actives have a fitted effect of over 55% in size
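Primary qHTS, 1536-well format. 20 nM WRN + compound, 15 min RT; start with 100 nM forked fluorophore/quencher duplex, 2 mM ATP (final); kinetic read ex 525/em 598 nm.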
VDR inhibitor: Inhibitors of the vitamin D receptor (VDR): qHTS. Potency, µM, most hits filed as inhibitors. VDR-SRC2-3 peptide fluorescence polarization, 2 h. AID 504847, 2011. actives 0.93% (n = 400,000)
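Signal is fluorescence polarization, reporting how far test compounds block the interaction of VDR with the SRC2-3 coregulator peptide after a 2 h room-temperature incubation.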
TCR act: Activators of T cell receptors: qHTS campaign. primary human leukocytes, anti-CD3, IL-2 HTRF, 48 h. Potency, µM (highest dose often 9.22 µM), hits mostly activators. 330,000 tested, under 10 active
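Readout: HTRF IL-2, Eu-cryptate/d2 antibody pair, 320nm excitation, 665nm emission. Stimulus: a-CD3 beads, no co-stimulation. Cells: primary human leukocytes. Exposure: 48 hr with compound.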
Hits are given with their value; – = inactive; ? = inconclusive; · = not tested or not shown; [ ] = another dose, or the depositor's remark. Unless noted, calls follow the shape of the dose curve; as a rule, active = well fitted curve in the direction sought with a large enough effect; inconclusive = small, poorly fitted or top-dose-only effect, or another doubt; inactive = no such curve, though single readings can be large; an effect the other way counts as inactive or inconclusive.

SMILES	PI5P4K alpha inh	FEN1 inhibitor	PLK1 PBD inh	WRN inhibitor	VDR inhibitor	TCR act
CCCCn1c(NC(=O)c2ccco2)c(S(=O)(=O)c2ccc(C)cc2)c2nc3ccccc3nc21	–	–	?	?	?	–
Nc1c(C(=O)O)sc2nc(-c3ccc(F)cc3)cc(-c3ccccc3)c12	–	–	30µM	–	–	–
O=C(NNS(=O)(=O)c1ccccc1[N+](=O)[O-])c1ccc(F)cc1	–	–	–	–	–	–
CCC1Oc2ccccc2N(CC(=O)NCc2ccc(C)cc2)C1=O (centres undefined)	·	–	·	·	–	·
O=C(O)Cc1sc(Nc2ccccc2)nc1-c1ccc(Cl)cc1	–	–	21µM	–	–	–
Brc1cccc(C2Nc3cccc4cccc(c34)N2)c1	–	–	?	–	–	–
[O]=[Bi][O]C(=O)[O][Bi]=[O]	·	·	·	·	–	·
CCc1cccc(Nc2cc(C)nc3ncnn23)c1	–	–	23.8µM	–	–	–
Cc1ccc(C(=O)NCc2ccc(N(C)C)cc2)cc1NC(=O)c1nsc2ccccc12	·	–	·	·	–	·
O=C(/C=C/c1ccco1)Nc1cccc(C(=O)Nc2ccccc2C(=O)O)c1	-68.7	50.1µM	21.2µM	?	?	–
CN1CCN(NS(=O)(=O)c2cccs2)CC1	–	–	9.5µM	–	–	–
CCc1c(C)sc(NC(=O)c2cc(-c3ccco3)on2)c1C#N	·	–	27µM	–	?	·
O=c1[nH]n(-c2ccccn2)c(=O)c2ccccc12	–	–	29.9µM	–	?	–
O=C(O)c1ccc(N/N=C/c2cn(Cc3ccccc3F)c3ccccc23)cc1	–	–	29.9µM	–	–	–
Cc1cc(N2C(=O)C(O)=C(C(=O)c3ccco3)C2c2cccc(Oc3ccccc3)c2)no1 (centres undefined)	-68	–	?	–	–	–
Cn1c(=O)c2c(-c3ccc(Br)cc3)n(Cc3ccc(F)cc3)cc2n(C)c1=O	·	?	·	·	–	·
COc1ccccc1OCC(O)CN1C(=O)NC(C)(C)C1=O (centres undefined)	–	–	27µM	–	–	–
COc1cccc(C2=NOC(C(=O)Nc3ccccc3SC)C2)c1 (centres undefined)	–	–	30µM	–	–	·
O=C(OCCN1CCOCC1)c1ccccc1	–	–	24µM	–	–	–
CCCCc1ccc(NC(=O)CSc2nc3ccccc3nc2N2CCOCC2)cc1	·	–	·	·	–	·
Cc1ncc(CO)c(/C=N/Nc2ccc(C(F)(F)F)cn2)c1O	–	–	26.7µM	–	?	–
C=Cc1c(C)/c2[n-]/c1=C\c1[n-]c(c(CC)c1C)/C=c1\[n-]c3c(c1C)C(=O)C(C(=O)[O-])C=3c1[n-]c(c(C)c1CCC(=O)[O-])\C=2.[Cu].[Na+].[Na+] (centres undefined)	·	·	·	·	32µM	·
O=C(c1cc(COc2ccc(F)cc2Cl)on1)N1CCCCCC1	–	–	–	–[11.6 µM]	–	–
COc1cc(/C=C2\C(=N)N3N=CSC3=NC2=O)cc(Br)c1OC(=O)c1ccco1	-81	–	?	–	?	–
CN(C)C(=S)Nc1nc2ccccc2s1	?	–	10.6µM	–	?	–
SMILES	PI5P4K alpha inh	FEN1 inhibitor	PLK1 PBD inh	WRN inhibitor	VDR inhibitor	TCR act
CN1CCN(C2=C(Cl)C(=O)N(c3ccc(Cl)c(Cl)c3)C2=O)CC1	–	–	27µM	–	?	–
CCCCc1cc(=O)oc2cc(C)c(CN3CCCC3)c(O)c12	·	?	–	50µM	–	–
CCOc1ccccc1Oc1cn[nH]c1-c1ccc(OCC(=O)NN)cc1O	–	–	–	–	–	–
CC(=O)Nc1ccc(SCC(=O)c2ccc(Br)s2)cc1	–	–	4.7µM	–	?	–
Cc1ccc(C(=O)NCc2ccc3c(c2)CCN3C(=O)c2ccc(C)cc2)cc1	·	–	·	·	–	·
Cc1ccc2sc(N(Cc3cccnc3)C(=O)CCOc3ccccc3)nc2c1C	·	–	·	·	–	·
